Screening data: PubChem BioAssay, National Center for Advancing Translational Sciences (NCATS)
Only some compounds are listed: those with a hit (about 3.4% of all), similar ones and a draw of the others.
IMPase inh – IMPase inhibition in cells; CHO-M1 cells, IP1 accumulation, HTRF TR-FRET ratio; inhibition (IP1 accumulation), % at 46.1 µM; 120,000 tested, under 10 active; active = well fitted curve in the direction sought with a large enough effect in the signal ratio, not every such curve was filed as active; inconclusive = small, poorly fitted or top-dose-only effect, or a change in a side signal; inactive = no such curve, though single readings can be large or run the other way; the % refers to the signal ratio;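 note: cells stimulated with carbachol in lithium chloride buffer; plate controls were DMSO basal wells for no effect and reference inhibitor wells for full effect; higher means more IMPase inhibition seen as more IP1 and lower FRET ratio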
Target sequence (P97697 whole entry, looked up): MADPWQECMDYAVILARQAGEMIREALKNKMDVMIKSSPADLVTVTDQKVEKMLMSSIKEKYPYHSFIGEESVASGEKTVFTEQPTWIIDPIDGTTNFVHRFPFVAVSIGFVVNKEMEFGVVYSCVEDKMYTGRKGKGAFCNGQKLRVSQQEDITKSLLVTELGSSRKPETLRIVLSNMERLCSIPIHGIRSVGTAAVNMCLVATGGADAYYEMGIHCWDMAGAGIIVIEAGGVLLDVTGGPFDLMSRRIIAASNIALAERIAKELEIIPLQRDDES
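In this qHTS, compounds (final up to 46 uM) act on CHO-M1 cells that are then activated through the M1 receptor with carbachol, in pH 7.4 buffer containing 50 mM LiCl, for 30 min. IP1 accumulation is quantified by the IP-One immunoassay.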
HTT aggregate – reduces HttQ103-GFP aggregates in PC12 cells | actives 1.1% (n = 220,000) | PC12 HttQ103-GFP aggregates, Acumen cytometry, 40 h | Potency, µM (doses to about 46.1 µM), for the others: at the top dose activity change, negative = inhibition, usual class: inhibitors | AID 1688; note: potency is the fitted concentration of half-maximal effect; % is set by controls: 0 for no effect and ±100 for the full control effect; nearly all actives have a fitted effect of over 60% in size
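PC12 cells with ecdysone-inducible HTT exon1 Q103-GFP, induced by 100 nM tebufenozide, given compounds in a concentration series. GFP aggregates (1–25 um, 6 SD above background) counted in lysates by laser-scanning cytometry, 488 nm excitation.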
IMPase Li inh – cell-permeable IMPase inhibitors with lithium potentiation. CHO-M1 cells, IP1 TR-FRET (IP-One), carbachol + lithium. Potency, µM (top dose mostly 59.4 µM), inactives show at the top dose activity, negative = IMPase inhibition, usual class: inhibitors. actives 0.35% (n = 210,000);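 note: IP1 builds up when IMPase is blocked and the TR-FRET signal falls; potency is the fitted concentration of half-maximal effect; plate controls were basal vehicle for no effect and high inhibitor control for full effect; nearly all actives have a fitted effect of over 50% in size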
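CHO cells stably expressing M1 receptor (2000/well, cultured 16–30 h) treated 30 min at 37C with compound plus low lithium. Cytosolic IP1 by TR-FRET (665/620 ratio and 620 channel) after 10 min lysis; AC50 by Hill fit.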
HTT cytoprotect – protects HTT-Q103 PC12 cells, measured by ATP; AID 1471; Potency, µM (series often up to 56.4 µM), without a hit: cytoprotection (ATP increase), usual class: activators; actives 0.14% (n = 230,000); PC12 HTT-Q103 induced, cytoprotection, ATP luminescence, 40 h; note: potency is the fitted concentration of half-maximal effect; % of control where 0% means no effect; nearly all actives have a fitted effect of over 45% in size
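PC12 cells stably carrying ecdysone-inducible Htt exon 1 (Q103)–GFP were induced with 100 nM tebufenozide (final) alongside library compounds in a dose series. Cytoprotection was scored as retained ATP by ATPlite luminescence.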
NPSR antagonist – blocks cAMP signaling of the human neuropeptide S receptor | AID 1461 | Potency, µM (series often up to 38.3 µM), for inactives: top-dose activity change, negative = inhibition, hits mostly inhibitors | CHO-NPSR cells, cAMP TR-FRET, antagonist mode | actives 1% (n = 220,000); note: potency is the fitted concentration of half-maximal effect; % is set by controls: 0 for no effect and ±100 for the full control effect; nearly all actives have a fitted effect of over 50% in size
Target sequence (Q6W5P4 whole entry, looked up): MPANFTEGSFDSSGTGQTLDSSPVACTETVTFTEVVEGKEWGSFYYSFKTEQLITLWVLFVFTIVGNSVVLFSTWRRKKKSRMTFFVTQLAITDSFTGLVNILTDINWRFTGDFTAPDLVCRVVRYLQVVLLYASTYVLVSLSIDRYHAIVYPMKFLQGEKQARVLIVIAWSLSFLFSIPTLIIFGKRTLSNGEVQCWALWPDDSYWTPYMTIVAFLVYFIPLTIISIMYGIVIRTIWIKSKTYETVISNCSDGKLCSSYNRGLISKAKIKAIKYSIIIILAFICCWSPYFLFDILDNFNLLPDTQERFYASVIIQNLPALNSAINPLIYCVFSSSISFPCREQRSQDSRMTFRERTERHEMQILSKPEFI
PNC assembly inh – blocks assembly of the perinucleolar compartment. PC3M PTB-GFP, PNC prevalence imaging, 16 h; hits give low values. activity change (PNC), negative = inhibition, % at 10 µM. actives 3.1% (n = 140,000). AID 2417;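 active = readout at or below -70, meaning at least 70% loss of cells showing the perinucleolar compartment, a nuclear body marking cancer cells; inconclusive = readout between -30 and a set limit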;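 note: plate controls were DMSO wells for no effect and camptothecin positive control wells for full effect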
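Compounds are pinned in duplicate onto adhered PC3M cells stably expressing GFP-tagged PTB and incubated 16 h at 37 C. Cells are then fixed, nuclei stained with Hoechst, and PNC-positive cells counted.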
An asterisk follows results filed as active; ? = inconclusive; . = no result shown; [ ] = dose if it differs, or a comment. Unless noted, calls come from the whole dose curve; as a rule, active = well fitted curve in the direction sought with a large enough effect; inconclusive = small, poorly fitted or top-dose-only effect, or another doubt; inactive = no such curve, though single readings can be large; an effect the other way counts as inactive or inconclusive.

SMILES	IMPase inh	HTT aggregate	IMPase Li inh	HTT cytoprotect	NPSR antagonist	PNC assembly inh
COc1ccc(C2C(C(=O)NCCN(C)C)c3cc(OC)c(OC)cc3C(=O)N2C)cc1OC (stereo not drawn)	-3	?	3%	?	-7%[46.1 µM]	-81*
CCCCCCCCCCCCC[N+](C)(C)Cc1ccccc1	.	.	36%	-324%	.	.
CC(=O)Oc1ccc(N(C(C)=O)S(=O)(=O)c2cccs2)c2ccccc12	11	?	51%[38.3 µM]	-79%	-16%[46.1 µM]	-82*
Cc1ccccc1OCC(=O)Nc1sc(C(=O)Nc2cccc(C)c2C)c(C)c1C#N	?	14%	1µM*	-1%	4µM*	19
COc1ccccc1NC(=S)N(Cc1ccc(C)cc1)Cc1cccnc1	.	11%	-8%	-4%	-44%	.
CCOc1ccc(C2C(C(=O)c3ccco3)=C(O)C(=O)N2CCCn2ccnc2)cc1 (stereo not drawn)	-1	-7%	-15%[38.3 µM]	-8%[0.074 µM]	-5%[46.1 µM]	?
O=C(c1ccncc1)N1CCC2(CCCN(Cc3nccs3)C2)CC1	.	.	24%	?	.	.
COC(=O)CSc1nc(-c2cccs2)ccc1C#N	?	13%	25µM*	17%	3%[46.1 µM]	0
O=C(NCc1ccco1)c1nc2c(nnn2Cc2cccc(Cl)c2)c(=O)[nH]1	3	-9%	1%[38.3 µM]	4.5µM*	-14%[46.1 µM]	57
Nn1c(SCC(=O)NC2CCCc3ccccc32)nnc1-c1ccc(Cl)cc1Cl (stereo not drawn)	3	16%	.	-7%[10 µM]	-6%[46.1 µM]	-20
CCOC(=O)c1c(-c2cccs2)csc1NC(=O)CCCC(=O)O	?	7%	10µM*	-2%	-12%[46.1 µM]	98
N#CC1(O)CCCCC1	.	.	3%	13%	.	.
COC(=O)CCCC(=O)Nc1ccc(Cl)c(Cl)c1	-5	-9%	7%	8%[10 µM]	5%[46.1 µM]	-100*
CC(C)=CCC/C(C)=C/CC/C(C)=C/CSc1ccccc1C(=O)O	8	.	16%	6%[1.9 µM]	-18%[46.1 µM]	.
COc1cccc(Nc2ncc3nc(-c4cccs4)c(=O)n(C[C@H]4CCCO4)c3n2)c1	.	.	5%	1%	.	.
Cc1ccsc1/C=N/NC(=O)c1cc(-c2ccncc2)nc2ccccc12	.	?	10%	.	15%	-109*
COC(CNC(=O)c1ccc2c(c1)nc(C)n2-c1cccc(F)c1)OC	4	-15%[1.84 µM]	18%[38.3 µM]	2%	1%[46.1 µM]	19
COc1cccc(/C=N/NC(=O)c2cc3c(OC)c(OC)ccc3[nH]2)c1OC	.	-27%	0%	2%[0.074 µM]	3%	-84*
CCOC(=O)C(O)(CC(=O)c1ccc(OC)cc1)C(F)(F)F (stereo not drawn)	15	-2%	11%	27%[10 µM]	-18%[46.1 µM]	-81*
COc1cc(/C=C(\NC(=O)c2ccccc2)C(=O)N2CC3CC(C2)c2cccc(=O)n2C3)cc(OC)c1OC (stereo not drawn)	.	6%[9.22 µM]	.	2%[10 µM]	-6%	.
C[C@H](NC(=O)Nc1cccc(Br)c1)C(=O)O	.	8%[9.22 µM]	.	-7%[10 µM]	20%	.
Cc1ccc(S(=O)(=O)Nc2ccc3c(c2)c(C(=O)OC(C)C)c(C)n3S(=O)(=O)c2ccc(C)cc2)cc1	2	.	.	.	.	.
CC(C)CCNC(=O)C(c1ccncc1)N(Cc1cccs1)C(=O)Cn1nnc(-c2ccc(F)cc2)n1 (stereo not drawn)	-4	?	5%	-23%[10 µM]	-22%[46.1 µM]	-100*
COc1cccc2[nH]c3c(N4CCC5(CC4)OCCO5)ncnc3c12	.	-2%[9.22 µM]	.	29%[10 µM]	-4%	.
Cn1nc(-c2ccc(N3CCN(CCO)CC3)c([N+](=O)[O-])c2)c2ccccc2c1=O	.	14%[9.22 µM]	5%	3%[10 µM]	-10%	.
SMILES	IMPase inh	HTT aggregate	IMPase Li inh	HTT cytoprotect	NPSR antagonist	PNC assembly inh
COC(=O)Cc1ccc(NC(=S)N2CCN(c3ccc(F)cc3)CC2)cc1	10	9%	11%	-5%[10 µM]	-10%[46.1 µM]	-96*
CCNc1ncc2nc(-c3cn(C)c4ccccc34)c(=O)n(-c3ccccc3)c2n1	.	.	0%	24%	.	.
COc1cccc(Nc2ncc3nc(-c4cn(C)c5ccccc45)c(=O)n(C[C@H]4CCCO4)c3n2)c1	.	.	9%	?	.	.
O=C(COCCOCC(=O)N(c1ccccn1)C1CCCCC1)N(c1ccccn1)C1CCCCC1	-1	6%	7%	2%[4.97 µM]	-9%[46.1 µM]	-100*
CCC1CCCCN1C(=O)CSc1nc2ccsc2c(=O)n1Cc1ccccc1 (stereo not drawn)	0	16µM*	4%[38.3 µM]	-33%	?	9
O=C(COc1ccc2ccc(=O)oc2c1)N1CCc2ccccc21	.	13%	-16%	-32%	2%	.
CC(C)(C)c1ccc(-c2nnc(SCCC#N)n2C2CCCC2)cc1	3	11µM*	47%[38.3 µM]	26%[1.9 µM]	-27%[46.1 µM]	-2
O=C(CSc1nc(-c2cccs2)cc(C(F)(F)F)n1)Nc1cc(OCC(F)(F)F)cc([N+](=O)[O-])c1	.	-1%	-3%	-2%[10 µM]	-32%	-90*
O=C(Cn1cc(C(F)(F)F)cc(Cl)c1=O)Nc1cccc(Cl)c1	4	-1%	10µM*	-24%[1.9 µM]	7%	?
O=C(Nc1nnc(C2CCCCC2)s1)c1ccc(Br)s1	8	-2%	10µM*	-13%	?	7
COc1ccc(OC)c(NC(=O)COC(=O)CN(C)S(=O)(=O)c2ccc(C)cc2)c1	.	-7%	-7%	9%[10 µM]	10%	?
CC(=O)c1sc(Nc2ccccn2)nc1C	?	-19%	14µM*	-16%[10 µM]	18%[46.1 µM]	?
Cc1sc2ncnc(N(C)Cc3cccs3)c2c1C	7	?	33%[38.3 µM]	-4%	-23%[46.1 µM]	53
C=CCn1c(SCn2nnc3ccccc3c2=O)nnc1-c1ccc(F)cc1	-1	-2%	0%[38.3 µM]	6%[10 µM]	14%[7.67 µM]	37
O=C(Oc1ccc2ccccc2c1Cl)N1CCCC1	-5	-20%	8%[38.3 µM]	-17%	-10%[46.1 µM]	-89*
CCOC(=O)CN1C(=O)C(CC)Oc2ccccc21 (stereo not drawn)	2	11%	-2%[38.3 µM]	-11%[0.074 µM]	6%[46.1 µM]	?
COCCCNC1=C(Cl)C(=O)c2ccccc2C1=O	.	2%[9.22 µM]	.	-17%[10 µM]	?	.
COC(=O)c1ccccc1NC(=O)/C=C/C(=O)O	.	?	-10%	.	-10%	-84*
CCc1ccc(/C=C2\SC(=S)N(CCC(=O)N3CCN(C)CC3)C2=O)cc1	.	12%	0%	18µM*	12%	.
CC(NC(=O)COc1ccccc1-c1ccccc1)c1ccccc1 (stereo not drawn)	.	?	11%	-46%[10 µM]	-39%	31
Nc1nc(F)cc(N2CCCCCC2)n1	.	-16%	-6%	-37%	2%	.
O=c1c(-c2cccc(Cl)c2)nc2cncnc2n1Cc1ccccc1Cl	.	.	3%	?	.	.
